Assay [1] in a line: compound effects on lung adenocarcinoma cell viability – A549, calcein-AM fluorescence, 48 h, basal, profiling panel (AID 1162). Also: test concentration not given here. To be noted: higher = more signal.
The nature of assay [2]: compound effects on differentiated 3T3-L1 adipocyte viability – cell-based, 3T3-L1 adipocytes, calcein-AM fluorescence, 48 h, basal, profiling panel (AID 1163). Also: test concentration not given here. To be noted: 3T3-L1 adipocytes viability, higher = more signal.
Assay [3] in a line: compound effects on hepatocellular carcinoma cell viability – HepG2, calcein-AM fluorescence, 48 h, basal, profiling panel (AID 1164). Also: test concentration not given here. To be noted: higher = more signal.
Assay [4] in a line: compound effects on multiple myeloma cell viability – MM1S, calcein-AM fluorescence, 48 h, basal, profiling panel (AID 1165). Also: test concentration not given here. The conditions noted are these: higher = more signal.
A short description of assay [5]: calcein-AM signal in unstimulated myeloma cells – cell-based, calcein-AM fluorescence, 48 h, PK04 Diversity Set, profiling panel (AID 1166).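 Also: cells grown under basal conditions without added stimulus; test concentration not given here.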 The conditions noted are these: RPMI8226 myeloma viability, higher = more signal.
Assay [6] can be described thus: JC-1 mitochondrial signal, unstimulated HepG2 cells – cell-based, JC-1 fluorescence, 24 h, 100 nL compound, profiling panel (AID 1167). Also: test concentration not given here. The conditions noted are these: HepG2 mitochondrial potential, higher = more signal.
The nature of assay [7]: JC-1 mitochondrial signal, unstimulated adipocytes – cell-based, JC-1 fluorescence, 3T3-L1 adipocytes, 24 h, 100 nL compound, profiling panel (AID 1168). Also: test concentration not given here. To be noted: JC-1 mitochondrial fluorescence, higher = more signal, called active from +8 up or from −8 down.
Assay [8] in a line: JC-1 mitochondrial signal, unstimulated myeloma cells – cell-based, JC-1 fluorescence, RPMI8226, 24 h, 100 nL compound, profiling panel (AID 1169). Also: test concentration not given here. To be noted: JC-1 mitochondrial potential fluorescence, higher = more signal.
Assay [9] is described as follows: JC-1 mitochondrial signal, unstimulated MM1S myeloma – cell-based, JC-1 fluorescence, 24 h, 100 nL compound, profiling panel (AID 1170). Also: test concentration not given here. To be noted: MM1S mitochondrial potential, higher = more signal.
Assay [10] in a line: resazurin metabolic signal in A549 cells – cell-based, resazurin fluorescence, 24 h, PK04 Diversity Set, profiling panel (AID 1171). Also: test concentration not given here. The conditions noted are these: A549 viability, higher = more signal, called active from +8 up or from −8 down. A general note: Resazurin is reduced to fluorescent resorufin, in cell work by metabolically active cells.
The nature of assay [11]: resazurin metabolic signal in HepG2 cells – cell-based, resazurin fluorescence, 24 h, PK04 Diversity Set, profiling panel (AID 1172). Also: test concentration not given here. The conditions noted are these: HepG2 viability, higher = more signal.
Assay [12] can be described thus: budding yeast growth changes without added modifier – OD600, strain BY4716, 24 h, basal condition, primary screen (AID 1173). To be noted: S. cerevisiae BY4716 growth, OD600, 24 h; higher = more signal, called active from +8 up or from −8 down.
A short description of assay [13]: viability profiling in MM1S myeloma cells – cell-based, resazurin fluorescence, basal, 24 h, PK04 Diversity Set, profiling panel (AID 1174). Also: test concentration not given here. To be noted: higher = more signal, called active from +8 up or from −8 down.
The target of assay [14] is Dihydroorotate dehydrogenase (quinone), mitochondrial (Plasmodium falciparum (isolate 3D7)) (UniProt Q08210). Description: inhibition of P. falciparum DHODH – biochemical, C-terminal His tag, absorbance 600 nm, primary screen (AID 1175).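 Also: recombinant parasite enzyme with a five histidine tag at its C terminus; test concentration not given here.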 To be noted: PfDHODH enzyme, DCIP absorbance 600 nm; higher = more signal, called active from +8 up or from −8 down.
Chain of Dihydroorotate dehydrogenase (quinone), mitochondrial (Plasmodium falciparum (isolate 3D7)) (Q08210 whole entry, looked up): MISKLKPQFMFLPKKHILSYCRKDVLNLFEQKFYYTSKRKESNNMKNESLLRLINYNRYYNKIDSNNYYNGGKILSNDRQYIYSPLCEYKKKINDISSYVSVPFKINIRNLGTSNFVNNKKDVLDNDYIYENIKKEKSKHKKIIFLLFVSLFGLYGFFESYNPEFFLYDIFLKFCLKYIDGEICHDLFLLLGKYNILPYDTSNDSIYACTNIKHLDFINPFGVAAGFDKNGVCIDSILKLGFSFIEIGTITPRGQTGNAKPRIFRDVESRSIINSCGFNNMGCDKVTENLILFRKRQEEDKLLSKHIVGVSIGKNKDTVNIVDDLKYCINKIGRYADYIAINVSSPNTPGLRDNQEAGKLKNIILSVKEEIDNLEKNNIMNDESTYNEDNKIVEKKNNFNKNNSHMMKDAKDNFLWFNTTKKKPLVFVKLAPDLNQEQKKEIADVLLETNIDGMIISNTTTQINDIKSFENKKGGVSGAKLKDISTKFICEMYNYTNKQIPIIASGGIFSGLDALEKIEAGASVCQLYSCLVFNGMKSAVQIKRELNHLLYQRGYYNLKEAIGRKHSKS
Assay [15] is described as follows: inhibition of PAO1 biofilm formation – strain PAO1, LB-PBS medium, absorbance 600 nm, primary screen (AID 1176). Also: test concentration not given here. To be noted: P. aeruginosa PAO1 growth/biofilm, A600, 12 h; higher = more signal.
Assay [16] can be described thus: growth modulation of vineyard yeast isolate – strain RM11-1a, OD600, basal, 24 h, primary screen (AID 1177).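 Also: cultures grown under basal conditions with no added stressor; test concentration not given here.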 To be noted: S. cerevisiae RM11-1a growth, OD600, 24 h; higher = more signal, called active from +8 up or from −8 down.
Assay [17] is described as follows: growth of efflux-deficient E. coli DRC39 – strain DRC39, OD650, 24 h, E. coli filamentation inducers, primary screen (AID 1178).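 Also: growth measured as culture turbidity by optical density at 650 nm; test concentration not given here.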 The conditions noted are these: E. coli DRC39 acrAB, higher = more signal, called active from +8 up or from −8 down.
A short description of assay [18]: growth of efflux-deficient E. coli DRC39 – strain DRC39, OD650, 48 h, E. coli filamentation inducers, primary screen (AID 1179).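 Also: screen aims at cell division blockers that make cells filament.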 The conditions noted are these: E. coli DRC39 delta-acrAB growth, higher = more signal, called active from +8 up or from −8 down.
Assay [19] in a line: viability profiling in RPMI8226 myeloma cells – cell-based, resazurin fluorescence, basal, 24 h, PK04 Diversity Set, profiling panel (AID 1180).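 Also: RPMI8826 multiple myeloma cell line at 5000 cells per well; test concentration not given here.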 The conditions noted are these: higher = more signal.
Assay [20] concerns the target E3 ubiquitin-protein ligase XIAP (Homo sapiens) (UniProt P98170). Kind of assay: small molecules binding XIAP protein – biophysical, small-molecule microarray, fluorescence 635 nm, primary screen (AID 1181).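 Also: score merges 667 nm emission and signal to noise over triplicate slides.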 To be noted: higher = more signal.

The structures appear in SMILES notation. The source made the active and inactive calls. Unless noted, no rule for the calls is given here.

Chain of E3 ubiquitin-protein ligase XIAP (Homo sapiens) (P98170 whole entry, looked up): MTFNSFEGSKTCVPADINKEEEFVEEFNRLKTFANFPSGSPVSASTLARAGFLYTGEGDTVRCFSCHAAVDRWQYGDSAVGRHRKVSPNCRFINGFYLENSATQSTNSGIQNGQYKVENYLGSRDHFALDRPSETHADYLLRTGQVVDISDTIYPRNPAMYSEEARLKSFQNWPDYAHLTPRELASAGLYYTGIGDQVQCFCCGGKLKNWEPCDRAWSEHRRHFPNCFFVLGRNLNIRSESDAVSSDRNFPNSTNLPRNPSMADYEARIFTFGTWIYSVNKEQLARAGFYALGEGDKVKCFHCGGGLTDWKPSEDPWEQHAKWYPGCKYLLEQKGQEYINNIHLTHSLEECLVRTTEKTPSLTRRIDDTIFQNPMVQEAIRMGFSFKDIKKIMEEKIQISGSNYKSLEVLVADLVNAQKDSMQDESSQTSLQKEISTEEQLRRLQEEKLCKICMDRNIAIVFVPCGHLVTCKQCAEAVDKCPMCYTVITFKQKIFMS

As to `O=C1O[C@H](c2ccccc2)[C@H](c2ccccc2)N2[C@H]1[C@@H](C(=O)Nc1nc3ccccc3s1)[C@]1(C(=O)Nc3ccc(C#CC4(O)CCCCCC4)cc31)[C@H]2c1ccccc1OCCO`, the z-score is -0.744 in assay [1]; 0.248 in assay [2]; -1.54 in assay [3]; -3.44 in [4]; -4.15 in [5]; -2.82 in [6]. In addition, the z-score in assay [7] is 2.18 (inactive); in assay [8] it was -0.951; in assay [9], -1.5; in [10], -2.21 (inactive); in assay [11], 0.162; in [12] it was 1.49 (inactive). Further, the z-score is -3.4 (inactive) in [13]; 3.52 (inactive) in assay [15]; 2.74 (inactive) in assay [16]; -0.295 (inactive) in assay [17]; -0.508 (inactive) in assay [18]; -5.13 in assay [19]. Also, the composite z-score in [14] is -1.28 (inactive); in [20] it was 0.25.

As to `C=CCC(OC(C)=O)[C@@H]1[C@@H](N(Cc2cc3ccccc3o2)C(=O)c2ccc(-c3ccccc3)cc2)c2cc(OCCCO)ccc2N1C(=O)c1ccc2ccccc2c1` (stereo not given in full), the z-score in [1] is 0.48; in assay [2] it was 1; in assay [3], 0.063; in assay [4], 0.532; in assay [5] it was 0.299; in [6] it was 1.81. In addition, the z-score is -1.11 (inactive) in assay [7]; 0.868 in [8]; 0.32 in assay [9]; 0.457 (inactive) in [10]; -0.98 in assay [11]; 1.9 (inactive) in [12]. Moreover, the z-score in assay [13] is 0.198 (inactive); in assay [15], 0.857 (inactive); in assay [16], 0.454 (inactive); in assay [17], -0.413 (inactive); in assay [18], -0.787 (inactive); in assay [19] it was -0.158. The composite z-score in [14] was 0.396 (inactive); in [20], -0.135.

On to `COCCOC(=O)N1C(=O)[C@@]2(c3cc(C#Cc4ccc(OC)cc4)ccc31)[C@H](c1ccccc1OCCO)N1[C@H](c3ccccc3)[C@H](c3ccccc3)OC(=O)[C@H]1[C@@H]2C(=O)N1CCCCCCC1`, for which the z-score in assay [1] was 0.161; in assay [2], 1.62; in [3] it was 1.19; in [4] it was -0.248; in assay [5] it was -0.584; in [6] it was 0.591. For the same compound, the z-score in [7] is 3.46 (inactive); in [8] it was -0.686; in assay [9], -1.16; in assay [10], 0.375 (inactive); in [11], 0.457; in assay [12], 1.29 (inactive). For the same compound, the z-score in assay [13] was 0.0229 (inactive); in assay [15] it was 3.49 (inactive); in assay [16], 1.84 (inactive); in assay [17], -0.398 (inactive); in [18] it was 0.118 (inactive); in [19], 0.504. The figures for the composite z-score in assay [14] and in assay [20] were -1.26 (inactive) and 0.223, respectively.

As to `C=CC[C@]1(C(=O)O)COC(c2ccc(OCCCO)cc2)=N1`, the z-score in assay [1] is 0.083; in assay [2], -0.206; in assay [3] it was -0.148; in assay [4] it was -0.0046; in assay [5], -0.571; in assay [6], 0.0919. The z-score in assay [7] was 0.224 (inactive); in [8], -0.0187; in assay [9], -0.116; in assay [10] it was -0.408 (inactive); in assay [11] it was 0.264; in assay [12], 0.32 (inactive). Further, the z-score was 0.546 (inactive) in assay [13]; 0.37 (inactive) in [15]; -0.643 (inactive) in assay [16]; -0.353 (inactive) in assay [17]; -0.201 (inactive) in assay [18]; -0.1 in [19]. Further, the composite z-score in [14] is 0.146 (inactive); in assay [20] it was 0.1.

With `COCCCNC(=O)[C@]1(CCS(=O)(=O)c2ccccc2)N=C(c2ccc(OCCCO)cc2)O[C@@H]1c1ccccc1CN=[N+]=[N-]`, the z-score was 1.61 in assay [1]; 0.652 in assay [2]; 1.15 in [3]; 0.114 in assay [4]; 0.0901 in assay [5]; 0.542 in assay [6]. In addition, the z-score in assay [7] was 0.482 (inactive); in [8] it was -0.393; in [9], -1.34; in assay [10], -0.97 (inactive); in assay [11] it was -0.776; in assay [12] it was 1.67 (inactive). For the same compound, the z-score in assay [13] was -3.5 (inactive); in assay [15] it was 0.438 (inactive); in assay [16], 1.62 (inactive); in [17] it was 0.0971 (inactive); in [18] it was 0.748 (inactive); in assay [19], -0.601. For the same compound, the composite z-score in assay [14] is 0.36 (inactive); in assay [20] it was 0.481.

On to `CN(C)C(=O)C1N=C(c2ccc(OCCCO)cc2)N(c2ccccc2)O1` (stereo not given), for which the z-score is 0.676 in assay [1]; -0.214 in [2]; 0.411 in assay [3]; 0.237 in [4]; -0.254 in assay [5]; 0.261 in assay [6]. The z-score in assay [7] is 0.756 (inactive); in [8], -0.0214; in assay [9], -0.911; in [10], 0.304 (inactive); in assay [11], 0.244; in assay [12] it was -1.29 (inactive). Also, the z-score in assay [13] is 0.689 (inactive); in assay [15], -0.841 (inactive); in assay [16] it was 0.353 (inactive); in assay [17], 1.16 (inactive); in assay [18], 1.56 (inactive); in [19], 0.271. In addition, the composite z-score in assay [14] is -1.01 (inactive); in assay [20], -0.181.

Take `C=C(CCCC)/C(=C/C[C@@H](OC(=O)c1ccncc1)c1ccccc1OCCO)c1cnc2ccccc2c1`: the z-score was 0.453 in [1]; 1.21 in assay [2]; -0.158 in assay [3]; -3.2 in [4]; -2 in assay [5]; 1.41 in assay [6]. In addition, the z-score was -2 (inactive) in assay [7]; -0.629 in [8]; 1.46 in [9]; -0.488 (inactive) in assay [10]; -0.846 in [11]; -2.19 (inactive) in [12]. For the same compound, the z-score in [13] is -1.09 (inactive); in assay [15] it was 1.07 (inactive); in assay [16], -0.592 (inactive); in assay [17], -0.334 (inactive); in assay [18], -0.514 (inactive); in [19], 0.133. In addition, the composite z-score was -3.38 (inactive) in assay [14] and -0.0599 in assay [20].

Take `C=C(C)C1CCC(C(O)C2C=CC3C(=O)N(C)C(=O)C3N2N2CCCCC2)CC1` (stereo not given): the z-score is -1.25 in assay [1]; -1.16 in [2]; -0.774 in assay [3]; -0.683 in assay [4]; -0.665 in [5]; -1.38 in assay [6]. Further, the z-score in assay [7] is -1.53 (inactive); in [8], 0.887; in assay [9] it was -0.31; in assay [10], 0.262 (inactive); in assay [11], -0.689; in [12], 0.08 (inactive). Besides, the z-score in assay [13] is -1.19 (inactive); in assay [15], 0.751 (inactive); in assay [16] it was 1.82 (inactive); in assay [17] it was -0.742 (inactive); in [18], -0.654 (inactive); in assay [19] it was -0.954. The composite z-score in [14] is 0.112 (inactive); in assay [20] it was 0.62.

For the compound `[N-]=[N+]=NCc1ccccc1[C@H]1OC(c2ccc(OCCCO)cc2)=N[C@@]1(CCS(=O)(=O)c1ccccc1)C(=O)NCC(O)CO` (stereo not given in full), the z-score in assay [1] was -0.257; in assay [2], 0.538; in assay [3], 0.0325; in assay [4], -0.381; in assay [5], 0.429; in assay [6], -1.57. Moreover, the z-score in assay [7] was 0.466 (inactive); in assay [8], -0.221; in [9], -1.78; in assay [10] it was -0.317 (inactive); in [11], 0.044; in assay [12], 0.323 (inactive). In addition, the z-score in assay [13] was -0.315 (inactive); in [15], 1.76 (inactive); in [16] it was 1.64 (inactive); in [17] it was 0.852 (inactive); in assay [18], -0.679 (inactive); in assay [19] it was 0.0345. Moreover, the composite z-score in [14] was 1.09 (inactive); in assay [20], -0.0553.

The values are drawn from PubChem BioAssay.
